Active and inactive are the calls of the source. The calls were made as follows: active = hit-call score of the fitted dose curve at least 0.9, where 1 is the maximum; inactive = score below 0.9.

This test in a line: ATG_M_19_CIS: Attagene CIS-FACTORIAL HepG2 Assay for M19 Transcription Factor (Internal Marker) (AID 2282939). Conditions: HepG2 Attagene CIS-FACTORIAL M19 internal marker reporter; actives raise or lower the signal. As for the experimental part:
ATG_CIS is a cell-based, multiplexed-readout assay that uses HepG2, a human liver cell line, with measurements taken at 24 hours after chemical dosing in a 24-well plate.ATG_M_19_CIS is one of 52 assay component(s) measured or calculated from the ATG_CIS assay. It is designed to make measurements of mRNA induction, a form of inducible reporter, as detected with fluorescence intensity signals by Reverse transcription polymerase chain reaction (RT-PCR) and Capillary electrophoresis technology.Data from the assay component ATG_M_19_CIS was analyzed into 1 assay endpoint. This assay endpoint, ATG_M_19_CIS, was analyzed with bidirectional fitting relative to DMSO as the negative control and baseline of activity. Using a type of inducible reporter, measures of mRNA for gain or loss-of-signal activity can be used to understand the background control at the transcription factor-level as they relate to the gene . Furthermore, this assay endpoint can be referred to as a secondary readout, because this assay has produced multiple assay endpoints where this one serves a background control function. To generalize the intended target to other relatable targets, this assay endpoint is annotated to the background measurement intended target family, where the subfamily is internal marker.
Human liver HepG2 cells are transiently transfected with multiple reporter transcription units (MRTUs) in 6-well plates using FuGene 6 reagent (Roche; 3 ml FuGene/1 mg DNA). The MRTU constructs are regulated by a cis-regulating element (promoter). […] A major difference between the CIS and TRANS system is that in CIS activities of endogenous TFs are measured, whereas the TRANS assay evaluates changes in activities of exogenous, chimeric NR-Gal4 proteins. […] At the end of 24 hour incubation, total RNA was isolated using TriZol reagent (Invitrogen). The isolated RNA is then reverse-transcribed using oligo(dT) primer and Mo-MLV reverse transcriptase (Invitrogen) with DNAse I (Ambion) treatment for 30 min. The one-tenth of the produced cDNA was amplified by PCR using Taq DNA polymerase (Invitrogen) and two reporter sequence-specific primers. The PCR products were fluorescently labeled by primer extension with 6-arboxyfluorescein (6-FAM) 5'-labeled reporter sequence-specific primer (2 min at 95 C, 20 s at 68 C and 10 min at 72 C) and these products were digested with 5U of HpaI (New England Biolabs) for 2h at 37 C. The fragments were purified using Qiaquick PCR columns (Qiagen), analyzed on an ABI 3130xL genetic analyzer (Applied Biosystems) with peak positions identified by using a set of X-rhodamine (ROX)-labeled MapMarker1000 molecular weight standards (BioVentures). The raw capillary electrophoresis data was processed using Attagraph software (Attagene).
Turning to `C[CH2][Hg][S]c1ccccc1C(=O)O`, the compound was classed as inactive.

As to `O=S(=O)(c1ccc(Cl)cc1)c1cc(Cl)c(Cl)cc1Cl`, the compound was called inactive.

On to `C=CC(Cl)CCl` (stereo not given), for which the call was inactive.

On to `C#CCO`, for which the call was inactive.

On to `C[C@H]1C(=O)O[C@@H]2CCN3CC=C(COC(=O)[C@](C)(O)[C@]1(C)O)[C@H]23`, for which the outcome was inactive.

With `O=C(CCl)Nc1ccccc1`, the AC50 was 167 µM (active).

Consider `COCCl`, for which the compound was classed as inactive.

For the compound `c1ccc2sc(SNC3CCCCC3)nc2c1`, the compound was classed as inactive.

With `OC(c1ccc(Cl)cc1)(c1ccc(Cl)cc1)c1cccnc1`, the result was inactive.

In the case of `Brc1ccc(Br)cc1`, the compound was classed as inactive.

For `CCCCCCCCCCCCOS(=O)(=O)O`, the call was inactive.

As for `OCCN(CCO)CCO`, the compound was classed as inactive.

Regarding `CCN(CCO)CCO`, the compound was called inactive.

For `C#C[C@]1(O)CC[C@H]2[C@@H]3CCC4=CC(=O)CC[C@]4(C)[C@H]3CC[C@@]21C`, the compound was called inactive.

Consider `CN(CCCC(O)c1cccnc1)N=O` (stereo not given), for which the outcome was inactive.

Turning to `OC(Cc1ccccc1Cl)(Cn1[nH]cnc1=S)C1(Cl)CC1` (stereo not given), the AC50 was 64.6 µM (active).

As for `Brc1c(Br)c(Br)c(Oc2c(Br)c(Br)c(Br)c(Br)c2Br)c(Br)c1Br`, the outcome was inactive.

For the compound `Nc1nc(N)nc(Cl)n1`, the compound was classed as inactive.

With `CC(c1ccc(O)cc1)c1ccc(O)cc1`, the compound was classed as inactive.

Take `CC(O)(CS(=O)(=O)c1ccc(F)cc1)C(=O)Nc1ccc(C#N)c(C(F)(F)F)c1` (stereo not given): the result was inactive.

Turning to `Cc1cccc(C)c1NC(=O)CN1CCCC1=O`, the compound was called inactive.

For the compound `OC[C@@H](O)[C@H]1O[C@@H]2O[C@H](C(Cl)(Cl)Cl)O[C@@H]2[C@H]1O`, the outcome was inactive.

Take `Cc1cc(-c2cc(C)c(N)c(C)c2)cc(C)c1N`: the outcome was inactive.

Consider `CNC(=O)N(C)c1nc2ccccc2s1`, for which the outcome was inactive.

Take `O=C(NC(=O)c1c(F)cccc1F)Nc1cc(Cl)c(OC(F)(F)C(F)C(F)(F)F)cc1Cl` (stereo not given): the outcome was inactive.

`Nc1c(Oc2ccccc2)cc(O)c2c1C(=O)c1ccccc1C2=O`: the compound was classed as inactive.

As for `CN(C1CCCCC1)C1CCCCC1`, the compound was called inactive.

As to `Cc1ccc(CCl)cc1`, the compound was called inactive.

As to `CNC(=O)O/N=C/C(C)(C)S(C)(=O)=O`, the outcome was inactive.

With `C=C(C)C(=O)OCC(CC)CCCC` (stereo not given), the compound was classed as inactive.

Turning to `C1CN2CCN1CC2`, the call was inactive.

For `CCOC(=O)C(SP(=S)(OC)OC)c1ccccc1` (stereo not given), the call was inactive.

Regarding `NC(=O)CCl`, the compound was classed as inactive.

`Clc1cccc(Cl)c1Cl`: the compound was called inactive.

For the compound `CCCCCCCCCCCCCCC(Br)C(=O)O` (stereo not given), the AC50 is 183 µM (active).

Take `CC(=O)C(F)(F)C(F)(F)F`: the outcome was inactive.

On to `N#Cc1cccnc1`, for which the result was inactive.

On to `CCOC(=O)Cc1ccccc1`, for which the call was inactive.

On to `O=C(O)CC(O)(CC(=O)O)C(=O)O`, for which the outcome was inactive.

In the case of `BrCCCCBr`, the compound was classed as inactive.

(Values after PubChem BioAssay (EPA / NIEHS).)
